According to PubChem BioAssay (EPA / NIEHS):
Activity calls are given as the source filed them. The calls were made as follows: active = hit-call score of the fitted dose curve at least 0.9, where 1 is the maximum; inactive = score below 0.9.

Tests used:
[1] = molecular target: Transcription factor E2F1 (Homo sapiens) (UniProt Q01094); test: ATG_E2F_CIS: Attagene CIS-FACTORIAL HepG2 Assay for human E2F Transcription Factor 1 (AID 2282935); details: HepG2 Attagene cis-reporter, E2F reporter RNA transcripts; actives raise or lower the signal
How it was run: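 First, HepG2 cells were transfected with reporter transcription units. Next, they were dosed for 24 h. Then RNA was isolated, converted to cDNA, PCR-amplified, FAM-labeled, HpaI-digested and analyzed by capillary electrophoresis.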

[2] = ATG_E_Box_CIS: Attagene CIS-FACTORIAL HepG2 Assay for human Enhancer Box (E-box) (AID 2282936); details: HepG2 E-box cis-reporter transcription, actives raise or lower the signal
How it was run: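 Endogenous transcription factor activity was sensed in human HepG2 liver cells through transfected cis-promoter reporter units. After 24 h of dosing, total RNA was reverse-transcribed and reporter cDNA resolved by capillary electrophoresis.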

[3] = ATG_M_61_CIS: Attagene CIS-FACTORIAL HepG2 Assay for M61 Transcription Factor (Internal Marker) (AID 2282937); details: HepG2 Attagene CIS-FACTORIAL M61 internal marker reporter; actives raise or lower the signal
How it was run: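 Cells were transfected with reporter units under cis-regulatory promoters, treated with chemicals for 24 h, then lysed for RNA. Reporter transcripts were quantified by RT-PCR and capillary electrophoresis, and activity was fitted bidirectionally against DMSO.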

[4] = ATG_M_19_CIS: Attagene CIS-FACTORIAL HepG2 Assay for M19 Transcription Factor (Internal Marker) (AID 2282939); details: HepG2 Attagene CIS-FACTORIAL M19 internal marker reporter; actives raise or lower the signal
How it was run: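 Transfect HepG2 with MRTU reporter library → dose chemical, 24 h → isolate total RNA, reverse-transcribe with oligo(dT) → PCR, 6-FAM label, HpaI cut (2 h, 37 C) → capillary electrophoresis. Bidirectional fit vs DMSO.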

[5] = ATG_Ets_CIS: Attagene CIS-FACTORIAL HepG2 Assay for human Erythroblast Transformation Specific (ETS) (AID 2282941); details: HepG2 ETS cis-reporter transcription, actives raise or lower the signal
How it was run: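 Endogenous transcription factor activity read as reporter mRNA via RT-PCR and capillary electrophoresis, with gain or loss fitted bidirectionally against DMSO. Human HepG2 liver cells, transiently transfected CIS reporter constructs, 24 h exposure.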

[6] = molecular target: Hepatocyte nuclear factor 3-beta (Homo sapiens) (UniProt Q9Y261); test: ATG_FoxA2_CIS: Attagene CIS-FACTORIAL HepG2 Assay for human Forkhead box A2 (FOXA2) (AID 2282942); details: HepG2 cis-reporter transcription factor activity, 24 h; actives raise or lower the signal
How it was run: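 Endogenous transcription factor activity was read in HepG2 cells carrying transiently transfected cis-promoter reporter units. After 24 h dosing, reporter mRNA was quantified by RT-PCR and capillary electrophoresis, and values fitted bidirectionally versus DMSO.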

[7] = ATG_FoxO_CIS: Attagene CIS-FACTORIAL HepG2 Assay for human Forkhead box O (FoxO) (AID 2282943); details: HepG2 Attagene cis-reporter, FoxO element, mRNA; actives raise or lower the signal
How it was run: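 Values reflect reporter mRNA induction or loss in HepG2 cells 24 h post-dosing, fitted bidirectionally with DMSO as negative control and baseline. Detection used RT-PCR and fluorescence capillary electrophoresis.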

[8] = ATG_GLI_CIS: Attagene CIS-FACTORIAL HepG2 Assay for human Zinc Finger Protein GLI1 (AID 2282945); details: HepG2, Attagene cis-factorial reporter mRNA, GLI element; actives raise or lower the signal
How it was run: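 HepG2 cells transiently transfected with cis-promoter multiplexed reporter units report endogenous transcription factor activity. After 24 h chemical exposure, reporter mRNA was quantified by RT-PCR, 6-FAM labelling, HpaI digestion and capillary electrophoresis, with bidirectional fitting against DMSO.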

[9] = molecular target: Bile acid receptor (Homo sapiens) (UniProt Q96RI1); test: ATG_IR1_CIS: Attagene CIS-FACTORIAL HepG2 Assay for human Nuclear Receptor Subfamily 1 Group H Member 4 (NR1H4), IR1 submotif (AID 2282946); details: IR1 reporter transcription, actives raise or lower the signal
How it was run: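 Readout: reporter transcript levels by RT-PCR with fluorescent capillary electrophoresis, from HepG2 cells transiently transfected with multiplexed cis-regulated reporters and dosed 24 h. Gain- or loss-of-signal fitted versus DMSO negative control.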

[10] = ATG_GRE_CIS: Attagene CIS-FACTORIAL HepG2 Assay for human Glucocorticoid Response Elements (GRE) (AID 2282947); details: HepG2 GRE cis-reporter, Attagene multiplex mRNA; actives raise or lower the signal
How it was run: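 Cells (HepG2) bearing transfected cis-promoter reporter transcription units were treated with chemical for 24 hours. Reporter mRNA was measured via RT-PCR with capillary electrophoresis, and activity was fitted in both directions relative to DMSO.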

[11] = ATG_ISRE_CIS: Attagene CIS-FACTORIAL HepG2 Assay for human Interferon Regulatory Factor 1 (IRF1) binding to an Interferon-Stimulated Response Element (ISRE) (AID 2282948); details: HepG2 ISRE cis-reporter (Attagene), mRNA transcription readout; actives raise or lower the signal
How it was run: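 Endogenous transcription factor activity read as reporter transcript abundance via RT-PCR and capillary electrophoresis. HepG2 cells transiently transfected, 24 h chemical exposure. Gain or loss fitted against DMSO baseline.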

[12] = ATG_M_32_CIS: Attagene CIS-FACTORIAL HepG2 Assay for M32 Transcription Factor (Internal Marker) (AID 2282949); details: HepG2 Attagene cis-factorial M32 reporter, mRNA; actives raise or lower the signal;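 also: background control marker of the multiplexed CIS panel rather than a real target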
How it was run: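 HepG2 transfectants (cis-regulated reporter transcription units) dosed 24 h. Reporter mRNA by RT-PCR plus CE, analysed as gain or loss relative to DMSO.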

[13] = ATG_M_06_CIS: Attagene CIS-FACTORIAL HepG2 Assay for M06 Transcription Factor (Internal Marker) (AID 2282950); details: HepG2 Attagene CIS-FACTORIAL M06 internal marker reporter; actives raise or lower the signal
How it was run: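 Read-out is fluorescence of labelled reporter cDNA fragments resolved by capillary electrophoresis after RT-PCR. Cells: HepG2 carrying transfected cis-promoter reporter units, treated 24 h. Gain or loss of signal fitted relative to DMSO.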

[14] = molecular target: Hypoxia-inducible factor 1-alpha (Homo sapiens) (UniProt Q16665); test: ATG_HIF1a_CIS: Attagene CIS-FACTORIAL HepG2 Assay for human Hypoxia Inducible Factor 1 (HIF1A) (AID 2282951); details: HepG2 Attagene cis-factorial HIF1a reporter transcription; actives raise or lower the signal
How it was run: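 Measures endogenous transcription-factor activity through cis-regulated reporter mRNA in HepG2. Cells dosed 24 h; transcripts quantified by RT-PCR with 6-FAM-labelled products separated by capillary electrophoresis; DMSO serves as negative control.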

[15] = molecular target: Heat shock factor protein 1 (Homo sapiens) (UniProt Q00613); test: ATG_HSE_CIS: Attagene CIS-FACTORIAL HepG2 Assay for human Heat Shock Transcription Factor 1 (HSE) (AID 2282953); details: HepG2 HSE cis-reporter, Attagene RNA transcription; actives raise or lower the signal
How it was run: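 HepG2, transient MRTU transfection, cis-promoter reporters (endogenous TF activity). 24 h compound. RNA → oligo(dT) RT → PCR → 6-FAM primer extension → HpaI cut → CE. Bidirectional fit vs DMSO.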

[16] = ATG_MRE_CIS: Attagene CIS-FACTORIAL HepG2 Assay for human Metal Responsive Element (MRE) (AID 2282954); details: HepG2 MRE cis-reporter transcription, Attagene multiplex; actives raise or lower the signal
How it was run: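 Cells were transfected with cis-promoter reporter transcription units, then dosed for 24 h. RNA was reverse-transcribed, amplified, fluorescently labelled and resolved by capillary electrophoresis, and activity was fitted in both directions relative to DMSO.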

[17] = ATG_ERE_CIS: Attagene CIS-FACTORIAL HepG2 Assay for Estrogen Response Element (ERE) (AID 2282940); details: HepG2 ERE cis-reporter, Attagene RNA transcript; actives raise or lower the signal
How it was run: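 Transient MRTU transfection of human HepG2; cis-element promoters; 24 h dosing; total RNA → RT (oligo dT) → PCR → 6-FAM primer extension → HpaI digest → CE fluorescence. Bidirectional fit, DMSO baseline.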

[18] = ATG_GATA_CIS: Attagene CIS-FACTORIAL HepG2 Assay for human GATA Binding Protein (AID 2282944); details: HepG2 GATA cis-element reporter, Attagene multiplex mRNA; actives raise or lower the signal
How it was run: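 Transient MRTU transfection, HepG2, 24 h compound exposure. Total RNA → oligo(dT) RT → PCR → 6-FAM primer extension → HpaI cut → CE. Bidirectional fit vs DMSO.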

[19] = ATG_EGR_CIS: Attagene CIS-FACTORIAL HepG2 Assay for human Early Growth Response 1 (EGR1) (AID 2282938); details: HepG2 Attagene CIS-FACTORIAL EGR reporter mRNA; actives raise or lower the signal
How it was run: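 Endogenous TF activity in HepG2 liver cells was gauged through cis-promoter reporter constructs transiently transfected. After 24 h dosing, reporter mRNA was quantified by RT-PCR and capillary electrophoresis, and curves fitted in both directions versus DMSO.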

[20] = molecular target: Hepatocyte nuclear factor 6 (Homo sapiens) (UniProt Q9UBC0); test: ATG_HNF6_CIS: Attagene CIS-FACTORIAL HepG2 Assay for human Hepatocyte Nuclear Factor 6 (HNF6) (AID 2282952); details: HepG2 Attagene cis-factorial HNF6 reporter transcription; actives raise or lower the signal
How it was run: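 Endogenous transcription factor activity in human HepG2 liver cells was captured through cis-regulated reporter constructs. After 24 h treatment, reporter mRNA was measured by RT-PCR with capillary electrophoresis, and activity was fitted in both directions relative to DMSO.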

Measured: AC50

Hepatocyte nuclear factor 6 (Homo sapiens), sequence (Q9UBC0 whole entry, looked up): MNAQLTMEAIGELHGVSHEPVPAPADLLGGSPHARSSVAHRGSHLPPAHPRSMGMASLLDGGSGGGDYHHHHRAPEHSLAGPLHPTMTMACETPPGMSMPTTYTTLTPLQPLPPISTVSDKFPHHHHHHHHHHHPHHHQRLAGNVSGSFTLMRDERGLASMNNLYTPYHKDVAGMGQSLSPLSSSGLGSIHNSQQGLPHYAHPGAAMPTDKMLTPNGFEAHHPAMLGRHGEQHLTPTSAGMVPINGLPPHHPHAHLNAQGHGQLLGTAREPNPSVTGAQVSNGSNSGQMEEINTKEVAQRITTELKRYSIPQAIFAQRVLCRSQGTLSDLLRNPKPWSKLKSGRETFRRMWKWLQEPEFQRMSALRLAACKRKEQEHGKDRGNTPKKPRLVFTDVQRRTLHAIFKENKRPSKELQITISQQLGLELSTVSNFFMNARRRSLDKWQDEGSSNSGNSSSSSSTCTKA
Hypoxia-inducible factor 1-alpha (Homo sapiens), sequence (Q16665 whole entry, looked up): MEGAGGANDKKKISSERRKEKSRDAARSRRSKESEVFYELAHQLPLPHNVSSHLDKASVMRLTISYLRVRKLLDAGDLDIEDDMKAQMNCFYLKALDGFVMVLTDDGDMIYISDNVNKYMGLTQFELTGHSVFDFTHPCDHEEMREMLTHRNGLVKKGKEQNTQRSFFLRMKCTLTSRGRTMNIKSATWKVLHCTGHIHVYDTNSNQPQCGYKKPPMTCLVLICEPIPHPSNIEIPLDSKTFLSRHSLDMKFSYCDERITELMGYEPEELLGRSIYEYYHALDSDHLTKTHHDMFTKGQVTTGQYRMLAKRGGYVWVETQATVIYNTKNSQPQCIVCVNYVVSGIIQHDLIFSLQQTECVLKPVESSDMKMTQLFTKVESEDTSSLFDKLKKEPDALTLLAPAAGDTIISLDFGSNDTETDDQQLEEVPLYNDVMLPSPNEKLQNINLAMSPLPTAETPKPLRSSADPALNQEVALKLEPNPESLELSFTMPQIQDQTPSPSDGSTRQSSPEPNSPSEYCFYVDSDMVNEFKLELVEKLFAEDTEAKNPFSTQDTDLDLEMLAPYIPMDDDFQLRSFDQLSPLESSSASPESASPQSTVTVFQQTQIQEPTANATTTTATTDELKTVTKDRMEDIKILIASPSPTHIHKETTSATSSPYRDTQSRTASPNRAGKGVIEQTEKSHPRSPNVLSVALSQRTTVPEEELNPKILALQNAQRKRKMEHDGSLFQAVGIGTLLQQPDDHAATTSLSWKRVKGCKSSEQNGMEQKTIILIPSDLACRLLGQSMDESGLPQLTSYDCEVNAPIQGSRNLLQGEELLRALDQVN
Transcription factor E2F1 (Homo sapiens), sequence (Q01094 whole entry, looked up): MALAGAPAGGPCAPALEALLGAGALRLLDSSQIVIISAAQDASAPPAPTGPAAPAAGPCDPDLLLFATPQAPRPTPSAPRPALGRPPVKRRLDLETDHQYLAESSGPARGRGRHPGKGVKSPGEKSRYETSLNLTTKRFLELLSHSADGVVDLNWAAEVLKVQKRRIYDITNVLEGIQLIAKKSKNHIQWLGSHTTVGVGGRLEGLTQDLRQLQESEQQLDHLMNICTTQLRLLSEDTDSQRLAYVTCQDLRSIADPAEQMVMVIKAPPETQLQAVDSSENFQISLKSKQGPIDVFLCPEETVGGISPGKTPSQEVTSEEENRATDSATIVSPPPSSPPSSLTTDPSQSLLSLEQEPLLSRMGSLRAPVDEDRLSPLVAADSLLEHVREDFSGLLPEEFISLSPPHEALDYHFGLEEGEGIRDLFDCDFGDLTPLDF
Hepatocyte nuclear factor 3-beta (Homo sapiens), sequence (Q9Y261 whole entry, looked up): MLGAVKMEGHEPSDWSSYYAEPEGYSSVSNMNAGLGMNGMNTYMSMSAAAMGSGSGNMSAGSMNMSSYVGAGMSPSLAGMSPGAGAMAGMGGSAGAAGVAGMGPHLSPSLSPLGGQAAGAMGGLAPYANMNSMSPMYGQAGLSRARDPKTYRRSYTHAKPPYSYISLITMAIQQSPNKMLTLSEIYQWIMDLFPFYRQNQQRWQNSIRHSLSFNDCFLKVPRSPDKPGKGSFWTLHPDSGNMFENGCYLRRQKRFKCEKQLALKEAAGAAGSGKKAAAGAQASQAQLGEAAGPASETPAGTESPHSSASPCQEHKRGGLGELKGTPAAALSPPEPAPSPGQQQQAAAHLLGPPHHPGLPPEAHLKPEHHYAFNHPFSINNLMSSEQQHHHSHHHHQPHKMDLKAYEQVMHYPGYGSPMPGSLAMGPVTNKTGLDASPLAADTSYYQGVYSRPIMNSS
Bile acid receptor (Homo sapiens), sequence (Q96RI1 whole entry, looked up): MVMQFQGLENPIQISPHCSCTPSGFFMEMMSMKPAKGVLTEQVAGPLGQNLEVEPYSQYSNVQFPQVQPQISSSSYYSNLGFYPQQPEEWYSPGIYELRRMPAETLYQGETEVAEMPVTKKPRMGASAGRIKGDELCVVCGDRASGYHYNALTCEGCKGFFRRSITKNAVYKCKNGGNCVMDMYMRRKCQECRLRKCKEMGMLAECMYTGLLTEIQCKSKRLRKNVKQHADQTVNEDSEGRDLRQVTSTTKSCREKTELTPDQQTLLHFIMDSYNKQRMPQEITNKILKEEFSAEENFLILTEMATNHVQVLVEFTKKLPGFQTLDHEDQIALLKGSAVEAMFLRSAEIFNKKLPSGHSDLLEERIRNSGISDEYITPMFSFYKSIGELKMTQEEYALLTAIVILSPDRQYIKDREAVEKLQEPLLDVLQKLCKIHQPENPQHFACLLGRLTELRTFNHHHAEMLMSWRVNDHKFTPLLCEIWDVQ
Heat shock factor protein 1 (Homo sapiens), sequence (Q00613 whole entry, looked up): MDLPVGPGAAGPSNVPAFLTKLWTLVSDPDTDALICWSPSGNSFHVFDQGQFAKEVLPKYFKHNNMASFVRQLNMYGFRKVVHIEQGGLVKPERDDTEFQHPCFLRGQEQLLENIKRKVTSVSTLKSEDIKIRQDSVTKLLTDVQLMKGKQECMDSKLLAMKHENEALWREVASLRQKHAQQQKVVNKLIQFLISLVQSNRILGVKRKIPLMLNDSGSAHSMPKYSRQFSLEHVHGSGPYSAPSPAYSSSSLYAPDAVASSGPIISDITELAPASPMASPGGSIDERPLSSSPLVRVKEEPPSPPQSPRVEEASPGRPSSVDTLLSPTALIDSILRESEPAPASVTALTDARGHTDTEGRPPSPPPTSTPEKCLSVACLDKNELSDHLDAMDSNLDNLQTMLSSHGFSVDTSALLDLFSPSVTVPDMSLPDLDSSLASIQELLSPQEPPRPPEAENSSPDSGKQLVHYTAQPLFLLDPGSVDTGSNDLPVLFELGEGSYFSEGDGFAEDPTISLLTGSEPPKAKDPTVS

C=CC(=O)OCC(F)(F)C(F)F
active: [11] 150 µM | [16] 117 µM
inactive: [1] | [2] | [3] | [4] | [5] | [6] | [7] | [8] | [9] | [10] | [12] | [13] | [14] | [15]

CCCCc1ccc(O)cc1
active: [17] 7.43 µM | [14] 164 µM | [15] 139 µM
inactive: [1] | [2] | [3] | [4] | [5] | [6] | [7] | [18] | [8] | [9] | [10] | [11] | [12] | [13] | [16]

Cc1ccc2c(c1N)C(=O)c1ccccc1C2=O
inactive: [1] | [2] | [3] | [4] | [5] | [6] | [7] | [8] | [9] | [10] | [11] | [12] | [13] | [14] | [16]

Cc1c([N+](=O)[O-])cc2c(c1[N+](=O)[O-])C(C)(C)CC2(C)C
inactive: [1] | [2] | [3] | [19] | [4] | [5] | [6] | [7] | [8] | [9] | [10] | [11] | [12] | [13] | [14] | [20] | [15] | [16]

Cc1ccc(N)cc1N
inactive: [1] | [2] | [3] | [19] | [4] | [5] | [6] | [7] | [8] | [9] | [10] | [11] | [12] | [13] | [14] | [15] | [16]

CNC(=O)Oc1ccc(N(C)C)c(C)c1
inactive: [1] | [2] | [3] | [4] | [5] | [6] | [7] | [18] | [8] | [9] | [10] | [11] | [12] | [13] | [14] | [20] | [15] | [16]

Nc1cc2c3c(c1)C(c1ccccc1)=N[C@@H](NC(=O)c1cccnc1)C(=O)N3CC2
active: [16] 71.5 µM
inactive: [1] | [2] | [3] | [4] | [17] | [5] | [6] | [7] | [18] | [8] | [10] | [11] | [12] | [13] | [14] | [20] | [15]

O=[N+]([O-])c1ccc(Cl)c(Cl)c1
inactive: [1] | [2] | [19] | [4] | [17] | [5] | [6] | [7] | [18] | [8] | [9] | [10] | [11] | [12] | [13] | [14] | [20] | [15] | [16]

CCCCOCC1CO1 (centres undefined)
inactive: [1] | [2] | [3] | [4] | [17] | [5] | [6] | [7] | [18] | [8] | [9] | [10] | [11] | [12] | [13] | [14] | [20] | [16]

CC(O)C(F)(F)C(F)(F)F (centres undefined)
inactive: [1] | [2] | [3] | [4] | [17] | [5] | [6] | [7] | [8] | [9] | [10] | [11] | [12] | [13] | [14] | [15] | [16]

OCC(F)(F)OC(F)(F)C(F)(F)OC(F)(F)CO
active: [17] 20 µM
inactive: [1] | [2] | [3] | [4] | [5] | [6] | [7] | [18] | [8] | [9] | [10] | [11] | [12] | [13] | [14] | [20] | [16]

CC(Cl)(Cl)C(=O)O
inactive: [1] | [2] | [3] | [4] | [5] | [6] | [7] | [18] | [8] | [10] | [11] | [12] | [13] | [14] | [20] | [16]

O=[N+]([O-])c1cc(Cl)ccc1Cl
inactive: [1] | [2] | [3] | [19] | [4] | [5] | [6] | [7] | [8] | [9] | [10] | [11] | [12] | [13] | [14] | [20] | [15] | [16]

CCCCN(CC)C(=O)SCCC
inactive: [1] | [2] | [3] | [19] | [4] | [5] | [6] | [7] | [8] | [9] | [10] | [11] | [12] | [13] | [14] | [20] | [15] | [16]
